Reference: ChEMBL document CHEMBL4513155, “CO-ADD screening of University of Sydney (Australia) compounds” (2021)
Entries with a potency or affinity are not part of this list.

What was measured:
Staphylococcus aureus = conditions: Concentration 32 ug.mL-1; ASSAY_TEST Inhibition of Bacterial Growth; detection method Absorption (OD600); MEDIA CAMHB; plate type 384well; NBS; CORNING #3640; time 18 hr
Escherichia coli = conditions: Concentration 32 ug.mL-1; ASSAY_TEST Inhibition of Bacterial Growth; detection method Absorption (OD600); MEDIA CAMHB; plate type 384well; NBS; CORNING #3640; time 18 hr

Row | Structure (SMILES) | Inhibition (Staphylococcus aureus) [%] | Inhibition (Escherichia coli) [%]
1 | Fc1ccc(CCOc2cncc3nnc(-c4ccc(C(F)(F)F)nc4)n23)cc1F | 6.53 | 1.6
2 | COC(COc1cncc2nnc(-c3ccc(C#N)cc3)n12)c1ccc(F)c(F)c1 (centres undefined) | -4.85 | 2.52
3 | Fc1ccc(CCOc2cncc3nnc(-c4ccc(Cl)cc4)n23)cc1F | -7.02 | -0.47
4 | CN(C)C(COc1cncc2nnc(-c3ccc(C#N)cc3)n12)c1ccc(F)c(F)c1 (centres undefined) | -0.93 | 3.93
5 | CCN1C(=O)c2cccc3c(-c4cn(CCN5CCCNCCN(CCn6cc([C@]7(O)CC[C@H]8[C@@H]9CCc%10cc(O)ccc%10[C@H]9CC[C@@]87C)nn6)CCCNCC5)nn4)ccc(c23)C1=O.OCCN1CCN(CCCN2c3ccccc3Sc3ccc(Cl)cc32)CC1.[O-][Cl+3]([O-])([O-])[O-].[O-][Cl+3]([O-])([O-])[O-].[Zn+2] | 38.05 | 0.56
6 | O.O=C1c2cccc3c(-n4cc(CN5CCCNCCN(Cc6cn(-c7ccc8c9c(cccc79)C(=O)N(CCCO)C8=O)nn6)CCCNCC5)nn4)ccc(c23)C(=O)N1CCCO.[Cl-].[Cl-].[Zn+2] | 7.81 | 6.15
7 | N#Cc1ccc(-c2nnc3cncc(OCC(O)c4ccc(F)c(F)c4)n23)cc1 (centres undefined) | -3.19 | 2.25
